Reference: PubChem BioAssay AID1159580 (chemical genetic matrix, 2015)
About 2,000 (36%) of roughly 5,500 compounds were called active. Another 18% or so got no clear call; they are omitted. Cut-off read from the data, not from the text of the source: active = normalized growth mostly below about 0.91 (no sharp cut-off); inconclusive = no clear call, values can overlap the other calls; inactive = mostly above about 0.92. This is one part of the list.

Assay: chemical genetic growth profiling, strain panel (AID 1159580);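 note: tested at 20 µM; growth read once vehicle control cultures reached saturation at 30 °C; 1 = growth at the plate median or of vehicle wells; lower values mean less growth of the strain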
Conditions: growth OD

Measured: normalized growth

COc1ccc2c(c1)OC/C(=C\c1ccc(OC)c(O)c1)C2=O
active: S. cerevisiae deletion strains, locus YKL009W, strain mrt4, stronger effect = lower value 0.843 | S. cerevisiae deletion strains, locus YKL085W, strain MDH1 (second series), stronger effect = lower value 0.915 | S. cerevisiae deletion strains, locus YKL085W, strain MDH1, stronger effect = lower value 0.915 | S. cerevisiae deletion strains, locus YKL160W, strain elf1, stronger effect = lower value 0.831 | S. cerevisiae deletion strains, locus YKL190W, strain CNB1, stronger effect = lower value 0.81 | S. cerevisiae deletion strains, locus YKR001C, strain vps1, stronger effect = lower value 0.651 | S. cerevisiae deletion strains, locus YLL001W, strain dnm1, stronger effect = lower value 0.823 | S. cerevisiae deletion strains, locus YLR027C, strain aat2, stronger effect = lower value 0.84 | S. cerevisiae deletion strains, locus YLR039C, strain RIC1, stronger effect = lower value 0.51 | S. cerevisiae deletion strains, locus YLR058C, strain SHM2, stronger effect = lower value 0.774 | S. cerevisiae deletion strains, locus YLR102C, strain apc9, stronger effect = lower value 0.824 | S. cerevisiae deletion strains, locus YLR221C, strain rsa3, stronger effect = lower value 0.841 | S. cerevisiae deletion strains, locus YLR258W, strain gsy2, stronger effect = lower value 0.891 | S. cerevisiae deletion strains, locus YLR262C, strain YPT6 (second series), stronger effect = lower value 0.719 | S. cerevisiae deletion strains, locus YLR262C, strain YPT6, stronger effect = lower value 0.423 | S. cerevisiae deletion strains, locus YLR268W, strain sec22, stronger effect = lower value 0.709 | S. cerevisiae deletion strains, locus YLR320W, strain mms22, stronger effect = lower value 0.652 | S. cerevisiae deletion strains, locus YLR330W, strain CHS5, stronger effect = lower value 0.467 | S. cerevisiae deletion strains, locus YLR342W, strain FKS1 (second series), stronger effect = lower value 0.702 | S. cerevisiae deletion strains, locus YLR342W, strain FKS1, stronger effect = lower value 0.885 | S. cerevisiae deletion strains, locus YLR371W, strain rom2, stronger effect = lower value 0.584 | S. cerevisiae deletion strains, locus YLR418C, strain cdc73, stronger effect = lower value 0.322 | S. cerevisiae deletion strains, locus YML016C, strain PPZ1, stronger effect = lower value 0.791 | S. cerevisiae deletion strains, locus YML032C, strain rad52, stronger effect = lower value 0.787 | S. cerevisiae deletion strains, locus YML120C, strain ndi1, stronger effect = lower value 0.858 | S. cerevisiae deletion strains, locus YML124C, strain tub3, stronger effect = lower value 0.865 | S. cerevisiae deletion strains, locus YMR058W, strain fet3, stronger effect = lower value 0.846 | S. cerevisiae deletion strains, locus YMR078C, strain ctf18, stronger effect = lower value 0.458 | S. cerevisiae deletion strains, locus YMR125W, strain sto1, stronger effect = lower value 0.863 | S. cerevisiae deletion strains, locus YMR205C, strain PFK2, stronger effect = lower value 0.768 | S. cerevisiae deletion strains, locus YMR223W, strain ubp8, stronger effect = lower value 0.761 | S. cerevisiae deletion strains, locus YMR307W, strain GAS1, stronger effect = lower value 0.557 | S. cerevisiae deletion strains, locus YNL067W, strain RPL9B, stronger effect = lower value 0.774 | S. cerevisiae deletion strains, locus YNL071W, strain lat1, stronger effect = lower value 0.369 | S. cerevisiae deletion strains, locus YNL233W, strain BNI4, stronger effect = lower value 0.448 | S. cerevisiae deletion strains, locus YNL250W, strain rad50, stronger effect = lower value 0.885 | S. cerevisiae deletion strains, locus YNL271C, strain bni1, stronger effect = lower value 0.865 | S. cerevisiae deletion strains, locus YNL298W, strain CLA4, stronger effect = lower value 0.895 | S. cerevisiae deletion strains, locus YNL307C, strain MCK1, stronger effect = lower value 0.127 | S. cerevisiae deletion strains, locus YNL322C, strain KRE1, stronger effect = lower value 0.793 | S. cerevisiae deletion strains, locus YNR052C, strain pop2, stronger effect = lower value 0.885 | S. cerevisiae deletion strains, locus YOL147C, strain pex11, stronger effect = lower value 0.542 | S. cerevisiae deletion strains, locus YOR001W, strain rrp6, stronger effect = lower value 0.848 | S. cerevisiae deletion strains, locus YOR069W, strain VPS5, stronger effect = lower value 0.807 | S. cerevisiae deletion strains, locus YOR070C, strain gyp1, stronger effect = lower value 0.882 | S. cerevisiae deletion strains, locus YOR083W, strain WHI5, stronger effect = lower value 0.869 | S. cerevisiae deletion strains, locus YOR106W, strain vam3, stronger effect = lower value 0.847 | S. cerevisiae deletion strains, locus YOR136W, strain idh2, stronger effect = lower value 0.796 | S. cerevisiae deletion strains, locus YOR144C, strain elg1, stronger effect = lower value 0.766 | S. cerevisiae deletion strains, locus YOR184W, strain ser1, stronger effect = lower value 0.472 | S. cerevisiae deletion strains, locus YOR270C, strain vph1, stronger effect = lower value 0.661 | S. cerevisiae deletion strains, locus YOR290C, strain snf2, stronger effect = lower value 0.789 | S. cerevisiae deletion strains, locus YOR316C, strain cot1, stronger effect = lower value 0.882 | S. cerevisiae deletion strains, locus YPL051W, strain arl3, stronger effect = lower value 0.836 | S. cerevisiae deletion strains, locus YPL055C, strain LGE1, stronger effect = lower value 0.576 | S. cerevisiae deletion strains, locus YPL078C, strain atp4, stronger effect = lower value 0.836 | S. cerevisiae deletion strains, locus YPL106C, strain sse1, stronger effect = lower value 0.729 | S. cerevisiae deletion strains, locus YPR119W, strain clb2, stronger effect = lower value 0.859 | S. cerevisiae deletion strains, locus YPR163C, strain tif3, stronger effect = lower value 0.351 | S. cerevisiae deletion strains, locus YPR167C, strain met16, stronger effect = lower value 0.811 | S. cerevisiae deletion strains, strain wtn01, stronger effect = lower value 0.711 | S. cerevisiae strains, strain wild type, stronger effect = lower value 0.663
inactive: S. cerevisiae deletion strains, locus YJR066W, strain TOR1, stronger effect = lower value 0.891 | S. cerevisiae deletion strains, locus YKL068W, stronger effect = lower value 0.948 | S. cerevisiae deletion strains, locus YKR026C, strain gcn3, stronger effect = lower value 0.946 | S. cerevisiae deletion strains, locus YKR091W, strain srl3, stronger effect = lower value 0.962 | S. cerevisiae deletion strains, locus YLL026W, stronger effect = lower value 0.931 | S. cerevisiae deletion strains, locus YLL041C, strain sdh2, stronger effect = lower value 0.955 | S. cerevisiae deletion strains, locus YLR113W, strain HOG1, stronger effect = lower value 0.909 | S. cerevisiae deletion strains, locus YLR357W, strain rsc2, stronger effect = lower value 0.964 | S. cerevisiae deletion strains, locus YLR370C, strain arc18, stronger effect = lower value 0.938 | S. cerevisiae deletion strains, locus YLR384C, strain iki3, stronger effect = lower value 0.95 | S. cerevisiae deletion strains, locus YMR129W, stronger effect = lower value 0.946 | S. cerevisiae deletion strains, locus YMR231W, strain pep5, stronger effect = lower value 0.977 | S. cerevisiae deletion strains, locus YNL183C, strain NPR1, stronger effect = lower value 0.924 | S. cerevisiae deletion strains, locus YNL209W, strain ssb2, stronger effect = lower value 0.938 | S. cerevisiae deletion strains, locus YNL248C, strain rpa49, stronger effect = lower value 0.902 | S. cerevisiae deletion strains, locus YNL322C, strain KRE1 (second series), stronger effect = lower value 0.95 | S. cerevisiae deletion strains, locus YNR049C, strain mso1, stronger effect = lower value 0.955 | S. cerevisiae deletion strains, locus YOL006C, strain TOP1, stronger effect = lower value 0.563 | S. cerevisiae deletion strains, locus YOL012C, strain htz1 0.356 | S. cerevisiae deletion strains, locus YOR061W, strain CKA2, stronger effect = lower value 0.93 | S. cerevisiae deletion strains, locus YOR080W, strain dia2, stronger effect = lower value 0.925 | S. cerevisiae deletion strains, locus YOR231W, strain MKK1, stronger effect = lower value 0.995 | S. cerevisiae deletion strains, locus YOR265W, strain rbl2, stronger effect = lower value 0.941 | S. cerevisiae deletion strains, locus YPL240C, strain hsp82, stronger effect = lower value 0.929 | S. cerevisiae deletion strains, locus YPL241C, strain CIN2, stronger effect = lower value 0.958 | S. cerevisiae deletion strains, locus YPL256C, strain CLN2, stronger effect = lower value 0.958 | S. cerevisiae deletion strains, locus YPR141C, strain kar3, stronger effect = lower value 0.924
